Bioassay records (PubChem BioAssay)
Pf Dd2 growth: inhibitors of Plasmodium falciparum Dd2 growth; P. falciparum Dd2 growth, SYBR Green, 72 h; Potency, µM (series often up to 28.9 µM), for inactives: at the top dose activity, negative = inhibition, usual class: inhibitors; 120,000 compounds, 4.3% hits; active means well fitted inhibition curve with a large enough effect;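 further: plate controls were DMSO vehicle for no effect and reference drug for full effect; nearly all actives have a fitted effect of over 65% in size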
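Readout: SYBR Green fluorescence, 485 nm excitation, 535 nm emission, after ~16 h lysis at 37C. Before that, Dd2-infected red cells (2.5% hematocrit) grew 72 h with compound, 29 uM top final concentration.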
The depositor's hits bear a star; i = inactive; [ ] = remark or other dose. The entries come from a sample that favours hits as a whole. Potency means the concentration at half of the fitted maximal effect.

SMILES | Pf Dd2 growth
COCC(=O)N[C@H]1CC[C@]2(C)CC[C@@H]([C@H](C)C(=O)N3CCOCC3)[C@H](O)[C@H]2[C@@H]1C | 5.1%[44.1 µM]
CCCCN(CC)CCCNC(=O)c1cc2c(-c3ccc(OC)c(OC)c3)nn(C)c2s1 | 7.94µM*
Cc1ccc2nc(C3CCN(Cc4cccs4)CC3)[nH]c(=O)c2c1 | -0.6%[44.1 µM]
COc1ccc2[nH]cc(CCN=C(NC(=O)c3cccc(Cl)c3)Nc3nc(C)cc(C)n3)c2c1 | 8.91µM*
O=C(Nc1ccc2ncnc(N3CCCCC3)c2c1)c1ccccc1 | i
CC1=C[C@@H](CN)[C@H](C(C)C)C[C@H]1Cc1nc2ccc(Cl)cc2[nH]1 | 11.2µM*
COCCNc1ncccc1-c1noc([C@@H]2CCCN2C2CCN(C)CC2)n1 | -9.5%[44.1 µM]
COc1ccc(CCc2nc3nccc(-c4ccc(OC)c(OC)c4)n3n2)cc1OC | 12.6µM*
COc1ncccc1-c1ncc2c(n1)OCCN(Cc1ccccc1)C2=O | -19.2%[44.1 µM]
CC(C)(C)CC(=O)NC[C@H]1OC[C@@H](NCc2ncc[nH]2)[C@@H]1O | 5.4%[44.1 µM]
O=C(NCCn1cccc1-c1nc(-c2ccc3c(c2)OCO3)no1)c1ccc(F)cc1 | 130.7%
O=C(NCc1ccc2c(c1)OCO2)c1ccc2c(c1)N(C(=O)c1ccc(F)cc1)CC2 | -18.3%
Cc1ccc(Cc2ccccc2C(=O)N2C[C@@H](C)[C@@](C)(O)C2)cc1 | 2.0%
CC1(c2ccccc2)CCCN(c2cncc(C(=O)N3CCOCC3)n2)C1 (stereo not drawn) | 11.2µM*
CCOC(=O)c1ccc(NC(=O)c2c(NCc3cccs3)sc3c2CCCCC3)cc1 | 10µM*
CSCc1ccc(C(=O)N2CCN(c3ccc(C)cc3)C(=O)C2)o1 | -24.8%
CC(C)c1ccc(CC(=O)N2CCCc3ncc(C(=O)NCCCn4ccnc4)cc32)cc1 | -4.9%
O=C(NCc1cccs1)c1nc(-c2cccc(C(F)(F)F)c2)c2cnccn12 | 1.78µM*
CC(=O)c1sccc1-c1cc(NCc2ccccn2)nc2[nH]ccc12 | -27.7%
O=C(NCc1cccc(F)c1)c1ccc2c(c1)CC(=O)N2Cc1ccccc1 | i
Cc1cc2nn(-c3ccccc3)nc2cc1NC(=O)c1cccc2c(Cl)cccc12 | 46.0%
CC1CCC(NC(=O)C2CCN(C(=O)c3ncn4c3COC(c3ccc(Cl)cc3)C4)CC2)CC1 (stereo not drawn) | 0.0%
Cc1cccc(C(=O)N2C[C@@H](CO)[C@H](N(C)C)C2)n1 | 29.2%
CN(C)c1ccc(CN2CCCC3(C2)C(=NC2CCCCC2)NC(=O)N3c2cc(F)cc(F)c2)cc1 (stereo not drawn) | 5.62µM*
COc1ccc(CN(C)Cc2ncccc2C(=O)O)cc1 | 14.7%
SMILES | Pf Dd2 growth
CC(C)c1noc(-c2cn(C3CCN(C(=O)c4ccc(F)c(F)c4)CC3)nn2)n1 | i
CCCS(=O)(=O)N1CCC(F)(c2nc(-c3ccccc3)no2)CC1 | -13.6%
CCN(CC)C(=O)Cc1cccn1-c1ccc(Cl)cc1 | -32.4%
CCN1CCN(CC(O)COc2cccc(CNCc3cnn(CC)c3)c2)CC1 (stereo not drawn) | 0.4%
CN1CCN(S(=O)(=O)c2cc(C(=O)O)cc(-c3ccncc3)c2)CC1 | -18.7%
Cn1cncc1-c1nnc([C@H]2CCN(Cc3ccc(Cl)cc3)C2)o1 | i
CC(=O)Nc1ccc(C2(C(=O)N(C)Cc3ccccc3)CCCCC2)cc1 | i
CCN(Cc1ccncc1)C(=O)CC1=C2CCCCC2N(C)C1=O (stereo not drawn) | -1.3%
Cc1ccc(CNC2(Cc3cc(-c4ccccn4)on3)COC2)o1 | 3.5%[44.1 µM]
CCOC(=O)c1ccc(N2C(=O)c3n[nH]c(-c4cccs4)c3C2c2ccc(C(C)(C)C)cc2)cc1 (stereo not drawn) | 7.08µM*
Oc1ccccc1CN1CCNc2cnc(Nc3ccccc3)cc2C1 | i
NC(=O)[C@@H]1CCCN1c1ccc(-c2nc(Cc3ccccc3)no2)cn1 | i
CC(Cc1ccncc1)Nc1nccc(-c2cnn(-c3ccccc3)c2)n1 (stereo not drawn) | 8.91µM*
O=C(NCCCN1CCOCC1)c1ccc2c(c1)N(Cc1ccccc1)C(=O)c1ccccc1S2 | i
COc1cccc(N2C(=O)NC(=NC3CCCCC3)C23CCN(C(=O)c2ccc(C(F)(F)F)cc2)C3)c1 (stereo not drawn) | 10.2%
Cc1ccc2nc(NC(=O)Cn3nc4c(cc3=O)CCCCC4)sc2c1 | 2.7%
COC(=O)c1scc(-c2ccc(C)cc2)c1S(=O)(=O)N1CCN(c2ccc(C)cc2C)CC1 | -7.7%
CC(=O)N1CCCC2(COc3ccccc3S(=O)(=O)N2)C1 (stereo not drawn) | 26.7%
Cn1ccc(NC(=O)C2(C)CN(Cc3ccccc3)Cc3ccc(N4CCOCC4)nc32)n1 (stereo not drawn) | i
O=C(Nc1ccccc1)N1CC2CC(C1)[C@H]1CCCC(=O)N1C2 (stereo partly drawn) | 1.2%
COc1ccc(-c2cc(N3CCC(NC(=O)c4ccc(Cl)cc4)C3)n[nH]2)cc1 (stereo not drawn) | i
COc1cccc2c1Oc1nc(-c3ccccc3)nc(SCC(=O)N3CCCCC3)c1C2 | -22.9%
O=C(O)CCc1nc(C2CCOCC2)n[nH]1 | -16.7%
CC(C)c1noc(-c2nc(-c3ccc4c(c3)OCO4)no2)n1 | i
CS(=O)(=O)N1CCC(C2CCN(Cc3ccc(Br)o3)C2)CC1 (stereo not drawn) | 4.47µM*
SMILES | Pf Dd2 growth
CN(C)C[C@@H]1CN(C)C[C@H]1NS(=O)(=O)c1ccc(Br)cc1 | 1.78µM*
COc1cc(-c2onc(C)c2C(=O)NCCC(c2ccccc2)c2ccccc2)cc(OC)c1OC | 11.2µM*
COc1ccc2c(c1)OCC(CNC(=O)c1noc3c1CCCC3)C2 (stereo not drawn) | -7.8%
COc1ccc(CN2C(=O)CO[C@H]3CN(Cc4c[nH]c5ccccc45)C[C@H]32)cc1 | 7.94µM*
Cc1noc(C)c1S(=O)(=O)NCC(=O)N1CCCCCNC(=O)CC1c1ccccc1 (stereo not drawn) | 9.9%
CNC(=O)CSc1cn(CC(=O)N2CCCCCC2)c2ccccc12 | -24.5%
CC(C)N1CCN(C2CCN(c3ccc4c(c3)CCC4)CC2)CC1CCO (stereo not drawn) | -19.1%
COc1ccc(CCNC(=O)CCCn2c(=O)c3ccccc3n(CC(=O)Nc3cc(Cl)ccc3C)c2=O)cc1OC | -3.8%
CN(C)c1ccc2ncc(Nc3ccccc3)n2n1 | -6.4%[44.1 µM]
CCCN(CC1CC1)C(=O)[C@@H]1CN(S(=O)(=O)CC)C[C@H]1c1ccncc1 | -0.8%
COc1cccc(NC(=O)C2CCCN(S(=O)(=O)c3c(C)nn(C)c3C)C2)c1 (stereo not drawn) | -5.1%
COC(=O)c1cn([C@H]2CO[C@H]3[C@@H]2OC[C@@H]3NCc2ccco2)nn1 | -4.0%[44.1 µM]
O=C1CC2(CCN(C(=O)c3ccccn3)CC2)Oc2cc(Cl)ccc21 | -0.1%
O=C(C1CCCC1)N1CC2(CCN(Cc3cccnc3)C2)Cc2ccccc21 (stereo not drawn) | 6.31µM*
CC(C)(C)c1ccc(-c2noc(CNC(=O)CN3C(=O)CNC3=O)n2)cc1 | -9.1%
Cc1noc(C)c1[S+](=O)([O-])N1CCC(c2nn(C)c(=O)[nH]2)CC1 | 6.0%
O=C1c2c(nc(COc3cccc(F)c3)n2Cc2ccccc2)NCCN1CC1CC1 | -3.3%[44.1 µM]
CN1CCC(C(=O)N2C3CCC2CN(Cc2cccnc2)C3)CC1 | -3.4%
Cc1cnc(C(=O)N2CCOc3ccc(CN4CCCCCC4)cc3C2)cn1 | i
CCOC(=O)C1CCN(C(=O)c2c[nH]c3ncccc23)CC1 | -0.1%[44.1 µM]
O=C(N[C@H]1[C@H](O)[C@H](O)C[C@@H]1c1cncnc1)c1ccc(C(F)(F)F)cc1 | 1.7%[44.1 µM]
CC(C)(C)CC(=O)Nc1nc2c(s1)C[C@@H]1[C@](C)(CO)[C@H](O)CC[C@@]1(C)[C@@H]2CC(=O)NCc1ccccc1 | i
